# Measurements from ChEMBL document CHEMBL2218924, “A broad activity screen in support of a chemogenomic map for kinase signalling research and drug discovery” (Biochem J, 2013).
# Key:
# [1] = molecular target: T1, Ephrin type-A receptor 3 (Homo sapiens) (UniProt P29320); conditions: at 10 µM
# T1 sequence (whole entry): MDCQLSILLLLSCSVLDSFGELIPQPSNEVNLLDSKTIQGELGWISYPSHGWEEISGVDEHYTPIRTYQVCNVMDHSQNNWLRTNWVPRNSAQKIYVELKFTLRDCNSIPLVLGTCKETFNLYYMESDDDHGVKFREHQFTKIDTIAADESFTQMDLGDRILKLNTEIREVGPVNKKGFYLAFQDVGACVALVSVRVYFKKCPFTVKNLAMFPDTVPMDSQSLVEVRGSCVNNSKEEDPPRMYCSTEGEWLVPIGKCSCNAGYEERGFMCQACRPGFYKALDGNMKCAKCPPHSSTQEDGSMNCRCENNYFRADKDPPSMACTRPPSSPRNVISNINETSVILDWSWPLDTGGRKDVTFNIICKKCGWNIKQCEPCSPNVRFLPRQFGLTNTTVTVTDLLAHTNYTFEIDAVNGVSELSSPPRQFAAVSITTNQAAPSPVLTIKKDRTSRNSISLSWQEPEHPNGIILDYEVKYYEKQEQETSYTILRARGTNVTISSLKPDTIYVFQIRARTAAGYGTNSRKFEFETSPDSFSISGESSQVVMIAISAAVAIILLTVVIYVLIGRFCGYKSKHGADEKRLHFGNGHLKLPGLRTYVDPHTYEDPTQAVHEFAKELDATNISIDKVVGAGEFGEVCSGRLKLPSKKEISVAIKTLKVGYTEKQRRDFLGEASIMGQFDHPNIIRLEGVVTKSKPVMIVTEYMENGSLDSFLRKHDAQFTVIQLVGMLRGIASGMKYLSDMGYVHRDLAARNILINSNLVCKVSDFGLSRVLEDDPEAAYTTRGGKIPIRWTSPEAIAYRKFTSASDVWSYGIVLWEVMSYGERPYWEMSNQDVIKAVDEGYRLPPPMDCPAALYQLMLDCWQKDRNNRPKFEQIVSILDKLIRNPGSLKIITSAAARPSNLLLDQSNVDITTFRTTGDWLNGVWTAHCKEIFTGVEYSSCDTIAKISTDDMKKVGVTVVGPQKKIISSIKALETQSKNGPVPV
# [2] = molecular target: Ephrin type-A receptor 4 (Homo sapiens) (UniProt P54764); conditions: at 1 µM
# [3] = molecular target: Ephrin type-A receptor 5 (Homo sapiens) (UniProt P54756); conditions: at 1 µM
# [4] = molecular target: Ephrin type-A receptor 5 (Homo sapiens) (UniProt P54756); conditions: at 10 µM
# [5] = molecular target: Ephrin type-A receptor 7 (Homo sapiens) (UniProt Q15375); conditions: at 1 µM
# [6] = molecular target: Ephrin type-A receptor 7 (Homo sapiens) (UniProt Q15375); conditions: at 10 µM
# [7] = molecular target: T2, Ephrin type-A receptor 8 (Homo sapiens) (UniProt P29322); conditions: at 1 µM
# T2 sequence (whole entry): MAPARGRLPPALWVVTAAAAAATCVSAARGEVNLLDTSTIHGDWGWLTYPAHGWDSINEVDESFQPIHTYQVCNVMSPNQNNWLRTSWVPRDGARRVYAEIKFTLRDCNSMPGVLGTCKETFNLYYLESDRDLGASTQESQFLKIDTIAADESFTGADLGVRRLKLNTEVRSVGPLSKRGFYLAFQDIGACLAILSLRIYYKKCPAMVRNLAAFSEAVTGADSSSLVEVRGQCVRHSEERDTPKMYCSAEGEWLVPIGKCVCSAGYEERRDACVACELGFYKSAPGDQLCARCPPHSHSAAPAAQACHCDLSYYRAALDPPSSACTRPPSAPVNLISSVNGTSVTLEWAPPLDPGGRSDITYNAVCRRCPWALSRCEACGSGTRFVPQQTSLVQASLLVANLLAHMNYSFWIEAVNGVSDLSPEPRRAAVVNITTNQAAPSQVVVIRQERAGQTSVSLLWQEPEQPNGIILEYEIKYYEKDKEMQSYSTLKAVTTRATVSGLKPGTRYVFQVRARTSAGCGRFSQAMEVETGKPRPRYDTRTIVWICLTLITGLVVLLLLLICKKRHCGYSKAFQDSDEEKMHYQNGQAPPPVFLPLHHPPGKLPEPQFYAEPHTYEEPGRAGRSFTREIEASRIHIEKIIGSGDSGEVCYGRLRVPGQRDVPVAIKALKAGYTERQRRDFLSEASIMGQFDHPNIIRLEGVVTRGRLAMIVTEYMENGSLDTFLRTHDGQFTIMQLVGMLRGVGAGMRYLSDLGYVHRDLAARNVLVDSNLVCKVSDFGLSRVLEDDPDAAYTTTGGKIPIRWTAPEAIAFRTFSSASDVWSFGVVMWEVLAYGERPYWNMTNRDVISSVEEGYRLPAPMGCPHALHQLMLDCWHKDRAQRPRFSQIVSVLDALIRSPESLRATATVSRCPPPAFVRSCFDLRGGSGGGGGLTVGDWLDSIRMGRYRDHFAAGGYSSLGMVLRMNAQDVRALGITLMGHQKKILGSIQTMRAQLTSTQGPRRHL
# [8] = molecular target: T2, Ephrin type-A receptor 8 (Homo sapiens); conditions: at 10 µM
# [9] = molecular target: T3, Ephrin type-B receptor 1 (Homo sapiens) (UniProt P54762); conditions: at 1 µM
# T3 sequence (whole entry): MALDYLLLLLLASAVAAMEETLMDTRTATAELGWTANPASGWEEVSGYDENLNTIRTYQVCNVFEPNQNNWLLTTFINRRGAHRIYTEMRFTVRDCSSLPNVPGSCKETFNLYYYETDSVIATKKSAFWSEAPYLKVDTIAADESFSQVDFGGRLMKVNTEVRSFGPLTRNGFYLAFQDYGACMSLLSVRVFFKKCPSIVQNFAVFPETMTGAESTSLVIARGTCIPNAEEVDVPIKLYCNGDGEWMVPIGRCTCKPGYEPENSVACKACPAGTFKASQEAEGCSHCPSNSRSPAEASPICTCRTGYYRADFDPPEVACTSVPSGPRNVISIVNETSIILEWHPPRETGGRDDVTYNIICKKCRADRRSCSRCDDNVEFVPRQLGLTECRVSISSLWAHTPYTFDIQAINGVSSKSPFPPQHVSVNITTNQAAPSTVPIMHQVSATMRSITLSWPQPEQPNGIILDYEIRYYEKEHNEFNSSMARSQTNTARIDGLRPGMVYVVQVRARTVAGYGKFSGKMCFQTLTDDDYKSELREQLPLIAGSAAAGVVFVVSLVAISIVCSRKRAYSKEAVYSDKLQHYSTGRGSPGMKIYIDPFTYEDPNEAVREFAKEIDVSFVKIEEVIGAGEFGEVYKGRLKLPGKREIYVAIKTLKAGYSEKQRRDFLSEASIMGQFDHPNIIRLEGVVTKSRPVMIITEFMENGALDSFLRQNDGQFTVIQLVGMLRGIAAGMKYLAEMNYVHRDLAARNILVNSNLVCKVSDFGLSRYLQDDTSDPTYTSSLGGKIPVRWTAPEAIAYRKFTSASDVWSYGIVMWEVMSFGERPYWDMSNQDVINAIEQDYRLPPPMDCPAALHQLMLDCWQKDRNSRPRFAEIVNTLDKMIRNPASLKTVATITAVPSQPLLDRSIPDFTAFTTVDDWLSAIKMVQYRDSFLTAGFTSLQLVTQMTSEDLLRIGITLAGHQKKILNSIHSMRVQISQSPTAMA
# Chain of Ephrin type-A receptor 5 (Homo sapiens) (P54756 whole entry): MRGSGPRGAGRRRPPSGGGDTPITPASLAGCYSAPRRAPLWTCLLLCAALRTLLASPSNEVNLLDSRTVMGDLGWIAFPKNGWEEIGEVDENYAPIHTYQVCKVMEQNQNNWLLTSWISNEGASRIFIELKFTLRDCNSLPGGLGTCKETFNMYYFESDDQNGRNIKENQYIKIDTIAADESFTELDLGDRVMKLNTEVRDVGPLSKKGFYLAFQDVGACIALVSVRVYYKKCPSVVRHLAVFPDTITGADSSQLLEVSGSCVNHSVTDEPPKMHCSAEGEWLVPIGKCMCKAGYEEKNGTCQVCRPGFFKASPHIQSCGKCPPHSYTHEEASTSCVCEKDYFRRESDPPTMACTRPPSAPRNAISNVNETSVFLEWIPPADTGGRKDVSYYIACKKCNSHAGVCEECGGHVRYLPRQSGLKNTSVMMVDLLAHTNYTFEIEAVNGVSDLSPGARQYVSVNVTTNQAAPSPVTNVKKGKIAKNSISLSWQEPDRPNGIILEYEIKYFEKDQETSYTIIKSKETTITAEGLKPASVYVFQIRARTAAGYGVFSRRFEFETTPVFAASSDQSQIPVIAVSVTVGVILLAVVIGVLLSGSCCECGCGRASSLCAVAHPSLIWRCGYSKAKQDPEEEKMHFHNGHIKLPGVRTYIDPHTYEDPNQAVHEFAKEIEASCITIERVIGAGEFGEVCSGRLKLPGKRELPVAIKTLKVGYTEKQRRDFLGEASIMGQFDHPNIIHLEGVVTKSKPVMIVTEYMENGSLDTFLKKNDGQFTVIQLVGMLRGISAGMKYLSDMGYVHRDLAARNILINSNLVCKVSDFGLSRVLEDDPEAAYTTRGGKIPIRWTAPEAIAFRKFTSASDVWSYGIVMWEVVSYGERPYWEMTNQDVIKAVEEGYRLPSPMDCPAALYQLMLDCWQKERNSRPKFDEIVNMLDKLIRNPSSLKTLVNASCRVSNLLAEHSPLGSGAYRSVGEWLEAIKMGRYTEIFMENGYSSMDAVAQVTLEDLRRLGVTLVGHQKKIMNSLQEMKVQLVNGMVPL
# Chain of Ephrin type-A receptor 7 (Homo sapiens) (Q15375 28-998 limits assumed): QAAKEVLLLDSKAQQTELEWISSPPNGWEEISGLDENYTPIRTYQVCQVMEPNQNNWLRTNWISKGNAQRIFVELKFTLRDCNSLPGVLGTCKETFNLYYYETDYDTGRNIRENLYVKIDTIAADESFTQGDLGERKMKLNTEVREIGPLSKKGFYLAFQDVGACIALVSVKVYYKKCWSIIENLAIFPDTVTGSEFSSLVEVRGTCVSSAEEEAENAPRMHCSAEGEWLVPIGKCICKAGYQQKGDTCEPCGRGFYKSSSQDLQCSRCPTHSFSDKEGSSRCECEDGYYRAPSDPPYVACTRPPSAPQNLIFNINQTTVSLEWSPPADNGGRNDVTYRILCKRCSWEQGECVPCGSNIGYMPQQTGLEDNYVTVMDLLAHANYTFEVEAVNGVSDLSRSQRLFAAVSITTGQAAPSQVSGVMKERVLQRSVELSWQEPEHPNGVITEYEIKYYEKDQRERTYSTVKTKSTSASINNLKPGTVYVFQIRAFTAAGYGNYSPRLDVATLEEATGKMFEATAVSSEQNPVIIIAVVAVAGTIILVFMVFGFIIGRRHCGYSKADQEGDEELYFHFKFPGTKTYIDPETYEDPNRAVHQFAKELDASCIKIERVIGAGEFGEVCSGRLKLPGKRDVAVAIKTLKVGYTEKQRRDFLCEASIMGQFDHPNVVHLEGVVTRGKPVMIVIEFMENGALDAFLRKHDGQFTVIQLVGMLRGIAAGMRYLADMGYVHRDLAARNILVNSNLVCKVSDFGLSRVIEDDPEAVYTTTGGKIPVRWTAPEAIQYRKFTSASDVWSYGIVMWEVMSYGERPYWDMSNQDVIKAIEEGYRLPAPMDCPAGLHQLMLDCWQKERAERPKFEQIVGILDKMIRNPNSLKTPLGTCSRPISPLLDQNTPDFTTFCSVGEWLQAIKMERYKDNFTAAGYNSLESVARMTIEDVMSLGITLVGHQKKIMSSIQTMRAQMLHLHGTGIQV
# Chain of Ephrin type-A receptor 4 (Homo sapiens) (P54764 whole entry): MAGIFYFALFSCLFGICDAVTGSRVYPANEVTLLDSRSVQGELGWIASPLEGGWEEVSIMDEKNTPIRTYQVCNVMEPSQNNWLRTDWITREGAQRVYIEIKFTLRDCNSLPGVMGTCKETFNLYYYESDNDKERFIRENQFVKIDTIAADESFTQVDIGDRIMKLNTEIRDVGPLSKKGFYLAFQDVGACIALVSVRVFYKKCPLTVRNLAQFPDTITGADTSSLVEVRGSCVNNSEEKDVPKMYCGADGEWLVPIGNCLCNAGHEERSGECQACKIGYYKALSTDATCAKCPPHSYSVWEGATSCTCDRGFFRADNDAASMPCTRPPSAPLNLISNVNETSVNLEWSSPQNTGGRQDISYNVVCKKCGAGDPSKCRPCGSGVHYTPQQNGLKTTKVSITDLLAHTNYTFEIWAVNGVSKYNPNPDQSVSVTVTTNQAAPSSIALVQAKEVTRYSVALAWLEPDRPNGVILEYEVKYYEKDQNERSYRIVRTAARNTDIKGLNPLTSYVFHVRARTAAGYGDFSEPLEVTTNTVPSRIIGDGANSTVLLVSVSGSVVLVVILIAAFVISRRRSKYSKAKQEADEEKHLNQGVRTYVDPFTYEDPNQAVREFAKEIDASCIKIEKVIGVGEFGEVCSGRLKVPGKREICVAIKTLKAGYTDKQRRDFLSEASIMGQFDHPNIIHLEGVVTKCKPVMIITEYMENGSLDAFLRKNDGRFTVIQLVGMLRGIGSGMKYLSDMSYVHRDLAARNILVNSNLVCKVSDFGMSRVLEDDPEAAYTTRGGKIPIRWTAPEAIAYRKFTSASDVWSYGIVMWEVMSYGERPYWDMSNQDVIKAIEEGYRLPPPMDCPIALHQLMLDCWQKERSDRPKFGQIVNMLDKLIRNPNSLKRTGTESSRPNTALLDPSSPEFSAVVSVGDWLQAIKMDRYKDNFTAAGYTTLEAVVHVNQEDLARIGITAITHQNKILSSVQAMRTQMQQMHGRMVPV
compound,measurement,setting,value
CC(C)(C)c1cc(C=C(C#N)C#N)cc(Br)c1O,residual activity,[1],106%
same,residual activity,[2],113%
same,residual activity,[3],107%
same,residual activity,[4],97%
same,residual activity,[5],109%
same,residual activity,[6],102%
same,residual activity,[7],117%
same,residual activity,[8],99%
same,residual activity,[9],106%
